High-throughput results: PubChem, National Center for Advancing Translational Sciences (NCATS)
An excerpt weighted towards active compounds, which were near 21% of everything screened.
Pf growth 96h: Primary qHTS for delayed death inhibitors of the malarial parasite plastid, 96 hour incubation. hit rate 6.9% among 320,000. AID 504834, 2011. P. falciparum luciferase reporter growth, 96 h. Potency, µM (top dose mostly 28.7 µM), inactives show at the highest dose activity change, negative = inhibition, actives largely listed as inhibitors; note: potency is the fitted concentration of half-maximal effect; % is set by controls: 0 for no effect and ±100 for the full control effect
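96 h incubation, 37 C, 5% CO2, of luciferase-reporter P. falciparum-infected RBCs (2% hematocrit, 0.05% parasitemia final) with test compounds; endpoint luminescence.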
Cycloheximide cs: Cycloheximide Counterscreen for Small Molecule Inhibitors of Shiga Toxin. cell reporter, cycloheximide protein synthesis inhibition counterscreen. max response, %. hit rate 12% among 300,000. AID 2314, 2010; in the data active = max response mostly above about 13%, no sharp cut-off; inactive = mostly below about 14%; note: read at 38.3 µM for the half of the compounds with a filed dose; 0% is about no effect
Shiga toxin inh: A qHTS for Small Molecule Inhibitors of Shiga Toxin | AID 2315, 2010 | Vero cells, Shiga toxin protein synthesis inhibition reporter | inhibition, % at 38.7 µM | hit rate 9.2% among 290,000; in the data active = inhibition mostly above about 28%, no sharp cut-off; inactive = mostly below about 43%; note: 0% is about no effect
NS1 inh: qHTS Assay for Inhibitors of Influenza NS1 Protein Function. Potency, µM (series often up to 46.1 µM), for inactives: at the top dose activity, positive = more growth. hit rate 0.4% among 270,000; calls by dose curve; note: potency is the fitted concentration of half-maximal effect; actives are rising curves; nearly all actives have a fitted effect of over 50% in size
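Growth recovery, yeast-based: influenza A NS1 expressed in S. cerevisiae causes slow growth, and suppressors are detected by OD600. The parent strain without NS1 is used as positive control.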
Pf growth 48h: Primary qHTS for delayed death inhibitors of the malarial parasite plastid, 48 hour incubation. P. falciparum luciferase growth in erythrocytes, 48 h. Potency, µM (titrated, usually from 28.7 µM), for inactives: at the highest dose activity change, negative = inhibition, most hits filed as inhibitors. AID 504832, 2011. hit rate 5.9% among 310,000; note: potency is the fitted concentration of half-maximal effect; % is set by controls: 0 for no effect and ±100 for the full control effect
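First compound was added to culture medium, then infected red cells at 0.1% parasitemia and 2% hematocrit (final). After incubation at 37 C under 5% CO2, luciferase detection reagent was dispensed and light output recorded.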
* = called active by the depositor; [ ] = dose if it differs, or a comment. Unless noted, calls come from the whole dose curve; as a rule, active = well fitted inhibition curve with a large enough effect; inconclusive = small, poorly fitted or top-dose-only effect, or another doubt; inactive = no such curve, though single readings can be large or run the other way.

Results for O=C(Oc1ccc(C(=S)N2CCCCC2)cc1)c1ccccc1 ?
Pf growth 96h: inconclusive; Cycloheximide cs: -2; Shiga toxin inh: 15; NS1 inh: -3%; Pf growth 48h: 7%

Results for COc1ccc(NC(=O)c2ccc3snnc3c2)cc1 ?
Pf growth 96h: 8%; Cycloheximide cs: 46*; Shiga toxin inh: 64*; NS1 inh: -4%; Pf growth 48h: 190%

Results for Cc1cc(C[n+]2ccccc2)c2nsnc2c1 ?
Cycloheximide cs: -1; Shiga toxin inh: -3; NS1 inh: -6%; Pf growth 48h: 2.1µM*

What do the screens show for `CCOC(=O)/C=C1\CN(C(C)c2ccccc2)S(=O)(=O)c2ccccc21` (stereo not given)?
Pf growth 96h: -26%; Cycloheximide cs: 1; Shiga toxin inh: -10; NS1 inh: 5%; Pf growth 48h: -3%

How did Nc1c(C(=O)c2cccs2)oc2ccccc12 do in these assays?
Pf growth 96h: 39%; Cycloheximide cs: 26*; Shiga toxin inh: 99*; NS1 inh: -88%; Pf growth 48h: 37%

Results for CC(C)C[C@H]1C(=O)N2CCC[C@H]2[C@]2(O)O[C@](NC(=O)[C@@H]3C=C4c5cccc6[nH]c(Br)c(c56)CC4N(C)C3)(C(C)C)C(=O)N12 (stereo not given in full) ?
Pf growth 96h: 4.1µM*; Cycloheximide cs: -1; Shiga toxin inh: -8; NS1 inh: -4%; Pf growth 48h: 2.3µM*

Results for Fc1ccccc1CCNCc1ccccc1 ?
Pf growth 96h: 25%; Cycloheximide cs: 2; Shiga toxin inh: 4; NS1 inh: 6%; Pf growth 48h: 21%

Results for O=C1N=c2ccccc2=C1c1sc(=S)n(NC(=O)c2cccc(O)c2)c1O ?
Pf growth 96h: 1.9µM*; Cycloheximide cs: -1; Shiga toxin inh: -22; Pf growth 48h: -1%

Results for O=C1CCN(Cc2ccccc2)S(=O)(=O)c2c(F)cc(F)cc21 ?
Pf growth 96h: 38%; Pf growth 48h: 2%

What do the screens show for `NS(=O)(=O)c1ccc(NC(=O)COC(=O)c2ccc([N+](=O)[O-])s2)cc1`?
Pf growth 96h: -11%; Cycloheximide cs: -1; Shiga toxin inh: -3; NS1 inh: -1%; Pf growth 48h: 11%

What do the screens show for `COc1cccc2cc(C(=O)NCc3ccco3)c(=Nc3ccc(C(=O)O)cc3)oc12`?
Pf growth 96h: inconclusive; Cycloheximide cs: 76*; Shiga toxin inh: 196*; NS1 inh: -6%

Results for c1ccc2oc(CCc3nc4ccccc4o3)nc2c1 ?
Pf growth 96h: 42%; Cycloheximide cs: 15*; Shiga toxin inh: 20; NS1 inh: -16%; Pf growth 48h: 36%

Results for Oc1ccc(Cl)cc1Cc1ccccc1 ?
Pf growth 96h: 7.6µM*; Pf growth 48h: 11µM*

Results for CCOc1cc2c(cc1OCC)-n1cccc1C(c1cccc(F)c1)NC2 (stereo not given) ?
Pf growth 96h: 9.3µM*; Cycloheximide cs: -1; Shiga toxin inh: -4; NS1 inh: -3%; Pf growth 48h: 13µM*

How did Cc1[nH]c2ccccc2c1/C=N\NC(=O)c1ccco1 do in these assays?
Pf growth 96h: -14%; Cycloheximide cs: 30*; Shiga toxin inh: 57*; NS1 inh: 0%; Pf growth 48h: 8%

How did COc1ccccc1NC(=O)c1c(Nc2ccccc2C)sc(C(=O)Nc2cccc(Cl)c2)c1N do in these assays?
Pf growth 96h: 10µM*; Cycloheximide cs: -1; Shiga toxin inh: 9; NS1 inh: inconclusive; Pf growth 48h: inconclusive

What do the screens show for `CC(=O)N1CCc2cc(S(=O)(=O)NCCN3CCC(C)CC3)ccc21`?
Pf growth 96h: 48%; Cycloheximide cs: -3; Shiga toxin inh: -15; NS1 inh: -4%

How did Cc1ccc(NC(=O)CSc2nc3[nH]ncc3c(=O)[nH]2)cc1Cl do in these assays?
Pf growth 96h: 20%; Pf growth 48h: inconclusive

How did C/C(=N\NC(=O)c1cc(-c2ccccn2)nc2ccccc12)c1cccc([N+](=O)[O-])c1 do in these assays?
Pf growth 96h: 10µM*; Cycloheximide cs: 5; Shiga toxin inh: -7; Pf growth 48h: inconclusive

What do the screens show for `CN1CCN(C2=C(Cl)C(=O)N(c3ccc(Cl)c(Cl)c3)C2=O)CC1`?
Pf growth 96h: 63%; Cycloheximide cs: 23*; Shiga toxin inh: 66; NS1 inh: -84%; Pf growth 48h: 2%

What do the screens show for `CSCC[C@H](NC(=O)[C@H](Cc1ccccc1)NC(=O)[C@H](Cc1cnc[nH]1)NC(=O)CNC(=O)[C@@H](NC(=O)[C@H](C)NC(=O)[C@H](Cc1c[nH]c2ccccc12)NC(=O)[C@H](CC(C)C)NC(=O)[C@H](CC(N)=O)NC(=O)CN)[C@@H](C)O)C(N)=O`?
Cycloheximide cs: -6; Shiga toxin inh: -4

How did O=c1cc(CNCCCO)c2ccccc2[nH]1 do in these assays?
Pf growth 96h: 3.7µM*; Cycloheximide cs: -2; Shiga toxin inh: -19; NS1 inh: inconclusive; Pf growth 48h: 0%

How did O=C(NCCCNC(=O)c1ccccn1)c1ccc(F)cc1 do in these assays?
Pf growth 96h: 35%; Cycloheximide cs: -5; Shiga toxin inh: 2; NS1 inh: -1%; Pf growth 48h: 5%

What do the screens show for `O=C(Nc1cccnc1)c1cnn2c(C(F)F)cc(C3CC3)nc12`?
Cycloheximide cs: -1; Shiga toxin inh: 15; NS1 inh: -41%; Pf growth 48h: 8%

What do the screens show for `CCCCC(=O)OCC(=O)Nc1cccc(S(=O)(=O)NC2=NCCCCC2)c1`?
Pf growth 96h: -38%[5.75 µM]; Cycloheximide cs: -1; Shiga toxin inh: -7; Pf growth 48h: inconclusive

What do the screens show for `O=C(N/N=C/C1=C(N2CCOCC2)C(=C\c2ccccc2)/CC1)Nc1ccccc1`?
Pf growth 96h: 42%; Cycloheximide cs: -2; Shiga toxin inh: -4; NS1 inh: 5%; Pf growth 48h: 3%

Results for COc1ccc2[nH]c(=O)c(C(c3nnnn3C3CCCC3)N3CCN(Cc4ccc5c(c4)OCO5)CC3)cc2c1 (stereo not given) ?
Pf growth 96h: inconclusive; Cycloheximide cs: 6; Shiga toxin inh: 22; NS1 inh: 1%; Pf growth 48h: 12µM*

How did Cc1ccccc1NC(c1cccc(Cl)c1)c1nnnn1C1CCCCC1 (stereo not given) do in these assays?
Pf growth 96h: -8%; Cycloheximide cs: -2; Shiga toxin inh: 4; NS1 inh: -12%; Pf growth 48h: inconclusive

How did COC(=O)c1ccc(COc2ccc(/C=N/Nc3nc(C)cc(=O)[nH]3)cc2)cc1 do in these assays?
Pf growth 96h: -76%; Cycloheximide cs: 9; Shiga toxin inh: 45*; NS1 inh: 4%; Pf growth 48h: inconclusive

Results for O=C(Nc1ccc(C(=O)O)cc1)/C(=C\c1ccc2c(c1)OCO2)NC(=O)c1ccc(Br)cc1 ?
Pf growth 96h: -7%; Cycloheximide cs: 39*; Shiga toxin inh: -5; NS1 inh: 22%; Pf growth 48h: 20%

How did Cc1ccc(-c2nc(C3CCN(S(=O)(=O)c4ccc(C(C)(C)C)cc4)CC3)no2)cc1 do in these assays?
Pf growth 96h: 2.9µM*; Cycloheximide cs: 16; Shiga toxin inh: 9; NS1 inh: 7%

How did O=c1[nH]c2cc3c(cc2cc1C(c1nnnn1C1CCCCC1)N1CCSCC1)OCCO3 (stereo not given) do in these assays?
Pf growth 96h: 5%; Cycloheximide cs: 0; Shiga toxin inh: 15; NS1 inh: -5%; Pf growth 48h: 13µM*

How did CC(=O)Oc1ccccc1C(=O)O do in these assays?
Pf growth 96h: 2%; NS1 inh: 6%; Pf growth 48h: -1%

How did CCOc1ccc(C(C(=O)NC2CCCC2)N(CCCO)C(=O)c2ccc(-c3ccccc3)[nH]2)cc1 (stereo not given) do in these assays?
Pf growth 96h: 11%; Cycloheximide cs: 12; Shiga toxin inh: 60*; Pf growth 48h: inconclusive

Results for O=C1NC2=C(C(=O)CCC2)C(c2cccc([N+](=O)[O-])c2)N1 (stereo not given) ?
Pf growth 96h: inconclusive; Cycloheximide cs: -3; Shiga toxin inh: -7; NS1 inh: -3%; Pf growth 48h: -6%
